# Structures can show the parent of a compound that is named as a salt. ± gives the standard deviation of the averaged measurements.
# Columns and labels:
# Assay in all cases: growth (OD600 after 10 h); higher = more growth (less inhibition)
# [1] = test system: E. coli TESEC Alr+ wild-type control; conditions: compound 0.1 mM; raw OD600 reference: median of DMSO wells 0.241, cell-free background 0.041
# Protocol: (§1)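 TESEC Mtb Alr E. coli, or the Alr+ wild-type control, in 384-well plates with Prestwick library compounds at 0.1 mM and 1% DMSO, across arabinose induction levels of 1E3 to 1E7 nM. Growth is read as OD600 after 10 h at 37 °C in triplicate biological replicates.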
# [2] = test system: E. coli TESEC Mtb Alr; conditions: compound 0.1 mM
# Protocol: as §1
# [3] = test system: E. coli TESEC Mtb Asd; conditions: compound 0.1 mM
# Protocol: (§2)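 TESEC E. coli strains in which the native enzyme is deleted and replaced by arabinose-inducible Mtb Asd, DapB, CysH or TrpD, each grown in its selective medium. Strains were screened against the Prestwick library at 0.1 mM and 1% DMSO in 384-well format at low and high arabinose induction. Growth is read as OD600 after 10 h in triplicate.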
# [4] = test system: E. coli TESEC Alr+ wild-type control; conditions: compound 0.1 mM; raw OD600 reference: median of DMSO wells 0.49, cell-free background 0.052
# Protocol: (§3)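 TESEC Mtb Alr E. coli (ΔaraC ΔtolC ΔentC Δalr ΔdadX, arabinose-inducible Mtb Alr) or the Alr+ wild-type control strain, grown in defined M9-fructose medium without D-alanine in 96-well plates with Prestwick library compounds at 0.1 mM and 1% DMSO. Low Alr induction is 0.1 µM arabinose and high induction is 10 mM arabinose.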
# [5] = test system: E. coli TESEC Mtb Alr; conditions: compound 0.1 mM; remark: listed apart in the source
# Protocol: as §3
# [6] = test system: E. coli TESEC Mtb DapB; conditions: compound 0.1 mM
# Protocol: as §2
# [7] = arabinose 1000 nM, raw OD600 reference: median of DMSO wells 0.294, cell-free background 0.041
# [8] = arabinose 10000 nM, raw OD600 reference: median of DMSO wells 0.264, cell-free background 0.041
# [9] = arabinose 100000 nM, raw OD600 reference: median of DMSO wells 0.201, cell-free background 0.041
# [10] = arabinose 1000000 nM, raw OD600 reference: median of DMSO wells 0.193, cell-free background 0.041
# [11] = arabinose 10000000 nM, raw OD600 reference: median of DMSO wells 0.146, cell-free background 0.041
# [12] = arabinose induction (level): High, raw OD600 reference: median of DMSO wells 0.331, cell-free background 0.041
# [13] = arabinose induction (level): Low, raw OD600 reference: median of DMSO wells 0.417, cell-free background 0.041
# [14] = arabinose 100 nM, raw OD600 reference: median of DMSO wells 0.413, cell-free background 0.052
# [15] = arabinose 10000000 nM, raw OD600 reference: median of DMSO wells […], cell-free background 0.052
# [16] = arabinose induction (level): High, raw OD600 reference: median of DMSO wells […], cell-free background 0.041
# [17] = arabinose induction (level): Low, raw OD600 reference: median of DMSO wells 0.227, cell-free background 0.041
SMILES,growth [1],"growth [2, 7]","growth [2, 8]","growth [2, 9]","growth [2, 10]","growth [2, 11]","growth [3, 12]","growth [3, 13]",growth [4],"growth [5, 14]","growth [5, 15]","growth [6, 16]","growth [6, 17]"
CCCCCC[C@H]1C(=O)O[C@H](C)[C@H](NC(=O)c2cccc(NC=O)c2O)C(=O)O[C@@H](C)[C@@H]1OC(=O)CC(C)C [Antimycin A],0.191 ± 0.0077,0.203 ± 0.018,0.234 ± 0.0026,0.249 ± 0.022,0.125 ± 0.0067,0.159 ± 0.0018,0.24 ± 0.017,0.316 ± 0.12,0.428 ± 0.022,0.363 ± 0.0093,0.319 ± 0.02,,
O=c1c2ccccc2[se]n1-c1ccccc1 [Ebselen],0.067 ± 0.0015,0.295 ± 0.02,0.261 ± 0.0064,0.236 ± 0.027,0.224 ± 0.017,0.164 ± 0.0046,0.0698 ± 0.0046,0.061 ± 0.008,,0.355 ± 0.009,0.346 ± 0.0078,,
O=C(CCCN1CCC2(CC1)C(=O)NCN2c1ccccc1)c1ccc(F)cc1 [Spiperone],0.214 ± 0.0064,0.273 ± 0.019,0.276 ± 0.011,0.1711 ± 0.0014,0.169 ± 0.0073,0.149 ± 0.0039,0.274 ± 0.066,0.43 ± 0.042,,0.409 ± 0.0039,0.354 ± 0.027,,
CCCC(C)C1(CC)C(=O)NC(=O)NC1=O (stereo not drawn) [Pentobarbital],0.233 ± 0.0093,0.279 ± 0.016,0.255 ± 0.013,0.233 ± 0.019,0.203 ± 0.011,0.143 ± 0.0092,0.451 ± 0.018,0.399 ± 0.087,0.432 ± 0.011,0.4 ± 0.018,0.369 ± 0.0053,,
CC(C)C[C@H]1C(=O)N2CCC[C@H]2[C@]2(O)O[C@](NC(=O)[C@@H]3C=C4c5cccc6[nH]c(Br)c(c56)C[C@H]4N(C)C3)(C(C)C)C(=O)N12 [Bromocryptine mesylate],0.108 ± 0.0027,0.112 ± 0.058,0.108 ± 0.0015,0.187 ± 0.12,0.0887 ± 0.025,0.191 ± 0.013,0.208 ± 0.056,0.117 ± 0.047,,0.401 ± 0.0088,0.323 ± 0.067,,
C[C@]12C/C(=C/O)C(=O)C[C@@H]1CC[C@@H]1[C@@H]2CC[C@@]2(C)[C@H]1CC[C@]2(C)O [Oxymetholone],0.162 ± 0.002,0.293 ± 0.0078,0.241 ± 0.025,0.244 ± 0.014,0.101 ± 0.0039,0.177 ± 0.0058,0.124 ± 0.0085,0.226 ± 0.043,,0.379 ± 0.019,0.252 ± 0.004,,
C(#CCN1CCCC1)CN1CCCC1 [Tremorine dihydrochloride],0.275 ± 0.0094,0.317 ± 0.011,0.27 ± 0.005,0.239 ± 0.013,0.194 ± 0.0086,0.162 ± 0.008,0.425 ± 0.059,0.464 ± 0.029,,0.415 ± 0.018,0.375 ± 0.023,,
NC(=O)C[S+]([O-])C(c1ccccc1)c1ccccc1 (stereo not drawn) [Modafinil],0.246 ± 0.0057,0.295 ± 0.0039,0.255 ± 0.015,0.246 ± 0.021,0.192 ± 0.0097,0.148 ± 0.0039,0.348 ± 0.097,0.434 ± 0.039,0.634 ± 0.016,0.406 ± 0.0054,0.346 ± 0.021,,
C[C@]12CC[C@@H](O)C[C@H]1CC[C@@H]1[C@@H]2CC[C@]2(C)C(=O)CC[C@@H]12 [3-alpha-Hydroxy-5-beta-androstan-17-one],0.129 ± 0.0054,0.135 ± 0.0032,0.114 ± 0.0066,0.131 ± 0.015,0.0604 ± 0.00044,0.0824 ± 0.00098,0.118 ± 0.0061,0.171 ± 0.018,,0.354 ± 0.027,0.0844 ± 0.0097,,
C[N+]1(C)[C@@H]2CC[C@H]1C[C@@H](OC(=O)C(CO)c1ccccc1)C2 (stereo partly drawn) [Methylatropine nitrate],0.232 ± 0.013,0.283 ± 0.017,0.247 ± 0.0037,0.206 ± 0.0059,0.2 ± 0.007,0.14 ± 0.0059,0.286 ± 0.02,0.438 ± 0.022,0.707 ± 0.049,0.391 ± 0.011,0.355 ± 0.012,,
CC[C@@H](C(N)=O)N1CCCC1=O [Levetiracetam],0.247 ± 0.0084,0.304 ± 0.018,0.264 ± 0.0095,0.205 ± 0.0055,0.183 ± 0.0062,0.168 ± 0.0049,0.256 ± 0.074,0.313 ± 0.057,,0.409 ± 0.0085,0.364 ± 0.028,0.188 ± 0.0023,0.229 ± 0.023
CCC(COC(=O)c1cc(OC)c(OC)c(OC)c1)(c1ccccc1)N(C)C (stereo not drawn) [Trimebutine],0.13 ± 0.0031,0.142 ± 0.012,0.151 ± 0.011,0.116 ± 0.0031,0.0716 ± 0.0024,0.101 ± 0.015,0.205 ± 0.033,0.245 ± 0.085,,0.403 ± 0.0063,0.119 ± 0.0083,0.1665 ± 0.0014,0.191 ± 0.028
C=C(C)[C@@H]1[C@H]2OC(=O)[C@@H]1[C@]1(O)C[C@H]3O[C@]34C(=O)O[C@H]2[C@]14C [Picrotoxinin],0.253 ± 0.0051,0.314 ± 0.023,0.2631 ± 0.002,0.215 ± 0.023,0.186 ± 0.0029,0.138 ± 0.0029,0.343 ± 0.016,0.461 ± 0.003,,0.401 ± 0.011,0.351 ± 0.0093,,
CCC1(c2cccc(O)c2)CCCCN(C)C1 (stereo not drawn) [Meptazinol hydrochloride],0.2565 ± 0.0013,0.3214 ± 0.0014,0.3 ± 0.0084,0.192 ± 0.015,0.203 ± 0.018,0.139 ± 0.0077,0.176 ± 0.04,0.41 ± 0.095,,0.411 ± 0.014,0.323 ± 0.023,,
